CYP2C19 inh: blockers of cytochrome P450 2C19 activity – biochemical, luminescence, ADME assay, primary screen; CYP2C19 Supersomes, luciferin-H EGE luminescence, 30 min; 21% of 96,000 active; AID 778, 2007; inhibition, % at 5 µM;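 active = CYP2C19 inhibition above a set limit at 5 µM in the primary screen, cut at about 50% in these data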;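 also: plate controls were negative control wells for no effect and 2.5 mM tranylcypromine positive control for full effect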
Target sequence (P33261 whole entry, looked up): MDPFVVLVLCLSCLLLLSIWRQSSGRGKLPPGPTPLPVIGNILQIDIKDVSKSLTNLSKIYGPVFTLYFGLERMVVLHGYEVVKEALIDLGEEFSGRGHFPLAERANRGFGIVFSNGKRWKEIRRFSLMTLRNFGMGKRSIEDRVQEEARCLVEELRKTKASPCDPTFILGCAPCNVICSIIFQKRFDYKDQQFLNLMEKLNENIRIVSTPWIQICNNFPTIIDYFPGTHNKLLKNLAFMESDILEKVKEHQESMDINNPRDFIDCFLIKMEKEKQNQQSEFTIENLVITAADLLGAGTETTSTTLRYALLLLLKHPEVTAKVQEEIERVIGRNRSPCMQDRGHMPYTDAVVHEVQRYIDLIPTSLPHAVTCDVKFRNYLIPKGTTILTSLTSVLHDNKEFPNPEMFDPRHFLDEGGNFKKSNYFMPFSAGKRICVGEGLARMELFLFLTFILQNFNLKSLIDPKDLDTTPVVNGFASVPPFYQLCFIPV
CYP2C9 act: human CYP2C9 activators, primary screen, biochemical, luminescence; 1.4% of 96,000 active; recombinant CYP2C9, luciferin-H conversion; active compounds read high; factor 1 = untreated enzyme, 0 = blocked; activation factor at 5 µM; Cytochrome P450 2C9 (Homo sapiens), P11712; AID 1024, 2008;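 active = activation factor of 2 or more for CYP2C9 at a 5 µM dose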;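 also: 0 = sulfaphenazole-blocked wells and 1 = vehicle-only wells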
CYP2C9 inh: blockers of cytochrome P450 2C9 activity – biochemical, luminescence, ADME assay, primary screen | P11712 | CYP2C9 Supersomes, luciferin-H conversion | inhibition, % at 5 µM | 20% of 96,000 active;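 active = blocking of liver enzyme CYP2C9 beyond about 50% at 5 µM, limit read from the data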
PTK2B oligo ant: antagonists of Pyk2 self-association, primary screen, Q293 cells, FERM NanoBiT luminescence, HTS. Protein-tyrosine kinase 2-beta (Homo sapiens), Q14289. active compounds read low. z-score (the deposit names both 25 µM and 10 µM). 0.83% of 99,000 active;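 active = Z-score of -3 or lower, scaled per plate to the spread of control and sample wells; inactive = z-score above -3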;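 also: negative z-score means lost luminescence so less FERM oligomerization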
CYP2C19 activ: human CYP2C19 activators, primary screen, biochemical, luminescence. recombinant CYP2C19, luciferin-H EGE luminescence; active compounds read high; 0 = fully inhibited enzyme, 1 = untreated enzyme. 96,000 tested, under 10 active. activation factor at 5 µM. AID 1025, 2008;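 active = activation factor of at least 2 at 5 µM in the primary screen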;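 also: 0 = wells with 2.5 mM tranylcypromine and 1 = vehicle-only wells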
Cav32 inh: Cav3.2 calcium influx blockers – cell-based, Fluo-4 calcium fluorescence, FDSS, MLSMR library, primary screen. Cav3.2-expressing cells; active compounds read low. B-score at 10 µM. 4% of 100,000 active. AID 449739, 2010;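 active = single-dose well whose peak fluorescence ratio is a statistical outlier from its plate by either plate-standardised score or position-corrected B-score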
An asterisk follows results filed as active; x = no result given. Compounds with a hit are over-represented: about 27% of the library has one in this group of screens.

SMILES	CYP2C19 inh	CYP2C9 act	CYP2C9 inh	PTK2B oligo ant	CYP2C19 activ	Cav32 inh
Cn1cc(SCC(=O)N2CCN(c3ccccc3)CC2)c2ccccc21	99*	1	4	x	0	x
O=C(N/N=C/c1ccc(Br)cc1)c1ccccc1-n1cccc1	85*	0.5	54*	-0.99	0.1	-2.6
COc1ccc(S(=O)(=O)NC2CCCCC2)cc1C	60*	3*	-202	-1.9	0.4	0.036
COc1ccc(C(=O)N(Cc2ccccc2)Cc2cc3cc4c(cc3[nH]c2=O)OCCO4)cc1	-10	0.9	7	-2.8	1.1	-2.9
Cc1ccc2[nH]c3c(c2c1)CN(C(=O)CN1CCN(c2ccccn2)CC1)CC3	11	0.8	21	-0.08	0.9	-3.1
CC1=C(C(=O)Nc2ccccc2)C(c2ccc(C)cc2)N=C(Nc2nc3ccccc3o2)N1 (stereo unspecified)	11	0.7	35	-0.13	0.9	0.32
Cc1ccc(CCNC(=O)CCc2nc3ccccc3[nH]2)cc1	x	x	x	3	x	x
COc1nc(OC)nc(N2CCC(C(=O)NCc3cccs3)CC2)n1	24	1.4	-45	0.14	0.8	x
O=C(c1cnn2c(C(F)F)cc(C3CC3)nc12)N1CCc2ccccc2C1	74*	1.7	-71	0.14	0.3	-1.5
O=C(O)C1CCCCC1C(=O)Nc1ccc(Cl)cc1Cl (stereo unspecified)	37	0.8	22	1.5	0.6	1.1
O=C(COc1ccccc1)Nc1ccccc1N1CCCCC1	66*	0.2	78*	-1.4	0.3	0.41
COc1cccc(NC(=O)N2CCCC(C(=O)Nc3ccccc3OC)C2)c1 (stereo unspecified)	4	1.6	-60	-0.04	1	1.1
CC1CCN(c2ncnc3c2cnn3Cc2ccc(Cl)cc2)CC1	38	0.2	76*	-2	0.6	-2.7
Cc1c(NC(=O)C(CC(=O)O)NCc2ccco2)c(=O)n(-c2ccccc2)n1C (stereo unspecified)	x	x	x	-0.27	x	0.96
CCC1(CC)C(=O)C2=C3C1[C@H](C(=O)OC)CC(C(=O)OC)C[C@H]3[C@H]1C(=O)N(c3ccccc3)C(=O)[C@H]1[C@H]2C (stereo partly specified)	x	x	x	x	x	-0.25
COc1ccc(NC(=O)C2CC(=O)N(C(C)C)C2)cc1 (stereo unspecified)	-4	1.1	-10	0.07	1	-0.027
Nc1cc(=O)[nH]c(SCc2nc3ccccc3n2Cc2ccccc2)n1	47	0.2	82*	0.29	0.5	-0.85
COCc1cc(C)nc(OCC(=O)N/N=C/c2ccc(-c3cc([N+](=O)[O-])ccc3C)o2)c1C#N	11	1	2	-2.5	0.9	-1.9
O=C(Cc1ccccc1)Nc1nc(-c2cccs2)cs1	49	0.6	44	-1.2	0.5	-2.7
CC1CCN(C(=S)c2cn(Cc3ccccc3F)c3ccccc23)CC1	26	0.7	28	-1.5	0.7	-6.5*
O=C(Cc1cn2ccsc2n1)Nc1nc2c(s1)CCCC2	47	0.5	52*	0.01	0.5	-0.62
Cc1ccc2nc(-c3sc4nc(C)cc(C)c4c3N)[nH]c2c1	x	x	x	3.4	x	0.014
CCOC(=O)c1sc(NC(=O)Nc2ccc(Cl)cc2)nc1C	10	0.9	15	-2.2	0.9	0.11
COc1ccc(C2(C(=O)N3CCCC3)CCOCC2)cc1OC	2	0.9	6	0.76	1	0.86
Cc1sc2ncnc(NCC(c3ccco3)N3CCCC3)c2c1C (stereo unspecified)	28	0.5	48	0.44	0.7	0.64
SMILES	CYP2C19 inh	CYP2C9 act	CYP2C9 inh	PTK2B oligo ant	CYP2C19 activ	Cav32 inh
COC(=O)C1=C2SC(C)C(=O)N2C(N)=C(C#N)C1c1cc(OC)c(OC)c(OC)c1 (stereo unspecified)	12	0.8	24	-0.54	0.9	-0.32
CCOC(=O)c1cc(CC)sc1NC(=O)c1cc(OC)c(OC)c(OC)c1	14	0.4	62*	-2.1	0.9	-0.026
Cc1cc2cc(CCNC(=O)CC(C)(C)C)c(=O)[nH]c2cc1C	-11	1.2	-16	x	1.1	-0.39
COc1ccc(C2(CNC(=O)Cc3ccc(OC)c(OC)c3)CCOCC2)cc1	-11	1.2	-17	0.17	1.1	0.83
Fc1ccccc1N1CCN(C(c2ccccn2)c2nnnn2C2CCCCC2)CC1 (stereo unspecified)	80*	0.2	77*	-1.6	0.2	-2
CCC(=O)NC1(C(F)(F)F)C(=O)NC(C)=C1C#N (stereo unspecified)	12	1	4	-0.23	0.9	-0.0036
CC1CCCC(C)N1C(=O)Cn1c(SCC(=O)NCc2ccc3c(c2)OCO3)nc2ccccc21 (stereo unspecified)	64*	0.1	90*	1.3	0.4	-1.4
COC(=O)C1=C(C)N(CCCC(=O)O)C(=O)NC1c1ccc(C#N)cc1 (stereo unspecified)	x	x	x	x	x	1
CCCCC(=O)N(Cc1ccc(-c2ccccc2-c2nn[nH]n2)cc1)[C@H](C(=O)O)C(C)C	x	x	x	x	x	0.29
CN(CC(=O)Nc1ccncc1)S(=O)(=O)c1ccc(Cl)cc1	100*	0.2	80*	0.29	0	0.92
CCOC(=O)c1c(CN2CCN(Cc3ccccc3)CC2)n(C)c2cc(Br)c(OC)cc12	10	1	3	-0.76	0.9	-7*
Cc1noc(C)c1C(=O)OCC(=O)c1c(N)n(CC(C)C)c(=O)n(C)c1=O	1	0.6	38	0.56	1	-0.19
COc1ccccc1OCC(=O)Nc1nnc(-c2ccco2)s1	20	0.6	42	0.98	0.8	-0.24
Cc1ccc(S(=O)(=O)Nc2cccc(/C=C/C(=O)O)c2)cc1	2	1	2	-0.54	1	0.23
COc1cccc(C(C(=O)NCc2ccco2)N(C(=O)Cn2nnc3ccccc32)C2CC2)c1OC (stereo unspecified)	22	0.9	7	1	0.8	1.6
O=[N+]([O-])c1ccc(Sc2ccc(Cl)c(Cl)c2)nc1	6	1	-2	0.95	0.9	-0.2
COC(c1ccccc1)c1c(-c2ccccc2)nn(C)c1Cl (stereo unspecified)	94*	0.3	71*	1.4	0.1	x
CCC(Sc1nc(N)c(NC(=O)c2ccc(OC)c(OC)c2)c(=O)[nH]1)C(=O)OC (stereo unspecified)	-14	1.1	-10	x	1.1	-0.12
N#Cc1c(N)nc2c(c1-c1ccncc1)CCCC2	76*	0.7	34	-0.1	0.2	0.99
c1ccc(-c2nc(CSc3nnc(-c4cccs4)o3)cs2)cc1	x	x	x	1.2	x	-3.3
Cc1ccc(Cl)cc1Nc1nc(-c2sc(NC(=O)c3ccccc3)nc2C)cs1	52*	0.2	77*	x	0.5	-0.041
O=C(Nc1cccnc1)C1CC(c2ccc(Cl)c(Cl)c2)=NO1 (stereo unspecified)	94*	0.4	56*	0.97	0.1	-2.2
COc1ccc(-c2nnc(SCC(=O)Nc3nc4ccccc4s3)n2C)cc1	12	0.7	32	0.24	0.9	x
Cc1ccc(-c2cc(C(=O)NCc3ccc4c(c3)OCO4)no2)cc1	8	0.7	27	-1	0.9	-0.24
O=C(NC1CCN(C(=O)NCc2ccccc2)CC1)c1ccco1	4	1	-2	0.95	1	0.43
CCc1sc(C(=O)N2CCN(S(C)(=O)=O)CC2)cc1Br	37	0.8	22	-0.42	0.6	-4.8
COc1cc(/C=N/N2C(=O)c3ccccc3NC2(C)c2cccc([N+](=O)[O-])c2)cc(Br)c1O (stereo unspecified)	50*	0.1	92*	0.66	0.5	-1.2
COc1ccc(OC)c(-n2c(SC)nnc2-c2c[nH]c3ccccc23)c1	78*	0.3	68*	x	0.2	0.34

High-throughput results (PubChem)
